The values that follow come from PubChem BioAssay (NCI).

What all share (assay): NCI-60 one-dose screen, 48 h (100 = growth as untreated, 0 = no growth, -100 = all killed)
One assay has as its system SR leukemia. The settings on record: 10 µM unless noted.
The next assay has as its system RPMI-8226 leukemia. The settings on record: 10 µM unless noted.
The subject of another assay is OVCAR-8 ovarian. Particulars: 10 µM unless noted.
The next assay has as its system OVCAR-5 ovarian. Particulars: 10 µM unless noted.
The subject of a further assay is OVCAR-4 ovarian. The settings on record: 10 µM unless noted.
A further assay relates to SK-OV-3 ovarian. Particulars: 10 µM unless noted.
The subject of another assay is IGROV1 ovarian. Particulars: 10 µM unless noted.
The subject of the next assay is OVCAR-3 ovarian. The settings on record: 10 µM unless noted.
A further assay deals with HS 578T breast. Particulars: 10 µM.
The subject of another assay is NCI/ADR-RES ovarian. Particulars: 10 µM unless noted.

Each structure is given as a SMILES string. About 83,000 compounds went through this panel and 20% of them were active in at least one assay; those are over-represented in the sample as a whole.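 Growth was measured after 48 h exposure to one concentration of compound in 96-well plates. Values under 10 count as active.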 A number with no mark means an inactive call. Activity calls are given as the source filed them.

On to `CC(=O)O[C@]1(C)C[C@H](O)[C@]2(O)C=CO[C@H](O[C@@H]3O[C@H](CO)[C@@H](O)[C@H](O)[C@H]3O)[C@@H]21`, for which the growth was 92.3% in the assay on SR leukemia; 104% in the assay with RPMI-8226 leukemia; 110% in the assay on OVCAR-8 ovarian; 103% in the assay with OVCAR-5 ovarian; 99.8% in the assay with OVCAR-4 ovarian; 102% in the assay on SK-OV-3 ovarian. For the same compound, the growth in the assay with IGROV1 ovarian was 100%; in the assay with OVCAR-3 ovarian, 108%; in the assay on HS 578T breast, 112%; with NCI/ADR-RES ovarian, 107%.
For `CCCCCCCCCCCC[n+]1ccccc1`, the growth in the assay with SR leukemia is -20.7% (active); in the assay on RPMI-8226 leukemia it was -39.2% (active); in the assay with OVCAR-8 ovarian it was 0.812% (active); with OVCAR-5 ovarian, 14.6%; in the assay with OVCAR-4 ovarian it was 14.9%; with SK-OV-3 ovarian, -1.15% (active). The growth with IGROV1 ovarian is -37.5% (active); in the assay with OVCAR-3 ovarian, -32.9% (active); in the assay with HS 578T breast, 6.1% (active); in the assay with NCI/ADR-RES ovarian it was 75.4%.
Consider `Cc1cc(O)c2c(c1)C1OC(=O)CCCCCN1C1=C2C(=O)c2cccc(OC3CC(O)C(O)C(C)O3)c2C1=O` (stereo not given), for which the growth with SR leukemia is 54.2%; in the assay on RPMI-8226 leukemia it was 73.3%; with OVCAR-8 ovarian it was 52.9%; in the assay with OVCAR-5 ovarian, 130%; in the assay with OVCAR-4 ovarian, 90.2%; in the assay with SK-OV-3 ovarian, 89.8%. The growth with IGROV1 ovarian is 96.4%; with OVCAR-3 ovarian it was 7.5% (active); with HS 578T breast it was 71.5%; in the assay with NCI/ADR-RES ovarian, 91%.
In the case of `Cc1ccc(N=C2CSc3nnc(-c4csc5c4CCCC5)n3N2)cc1`, the growth was 32.2% with SR leukemia; 24.7% in the assay with RPMI-8226 leukemia; 35.1% with OVCAR-8 ovarian; 54.4% with OVCAR-5 ovarian; 62.1% with OVCAR-4 ovarian; 27.6% in the assay with SK-OV-3 ovarian. The growth in the assay on IGROV1 ovarian is 53.3%; in the assay on OVCAR-3 ovarian it was -21.4% (active); with HS 578T breast, 38.8%; in the assay with NCI/ADR-RES ovarian, 1.16% (active).
As for `Fc1ccc(NCc2cn(-c3ccccc3)nc2-c2ccc(OCc3ccccc3)cc2)cc1Cl`, the growth with SR leukemia is 96.1%; in the assay on RPMI-8226 leukemia it was 98%; with OVCAR-8 ovarian, 105%; with OVCAR-5 ovarian it was 86.6%; in the assay on OVCAR-4 ovarian, 97.5%; in the assay on SK-OV-3 ovarian it was 82.3%. The growth in the assay with IGROV1 ovarian was 96.9%; in the assay on OVCAR-3 ovarian, 97.3%; with HS 578T breast, 104%; in the assay with NCI/ADR-RES ovarian it was 95.4%.
For `CC/C=C\C[C@H]1C/C=C2/C(=O)C=C[C@@H]2C/C=C\CCCC(=O)O1`, the growth in the assay on SR leukemia was 0.487% (active); in the assay on RPMI-8226 leukemia it was -19.1% (active); in the assay on OVCAR-8 ovarian, 10% (active); in the assay with OVCAR-5 ovarian, 21.7%; with OVCAR-4 ovarian, 10.6%; with SK-OV-3 ovarian, 60.2%. Further, the growth in the assay with IGROV1 ovarian was -26.7% (active); with OVCAR-3 ovarian, -47.3% (active); in the assay with HS 578T breast, 36.4%; in the assay on NCI/ADR-RES ovarian, -1.72% (active).
On to `O=C(CNc1nc2ccccc2s1)Nc1ccc(-c2nc3ccccc3s2)cc1`, for which the growth with SR leukemia is 91.3%; in the assay on RPMI-8226 leukemia, 107%; in the assay with OVCAR-8 ovarian it was 102%; in the assay with OVCAR-5 ovarian, 98.4%; in the assay on OVCAR-4 ovarian, 102%; with SK-OV-3 ovarian, 107%. In addition, the growth in the assay with IGROV1 ovarian was 66.6%; with OVCAR-3 ovarian, 98%; in the assay with HS 578T breast, 100%; in the assay on NCI/ADR-RES ovarian it was 102%.
For the compound `O=C1CC(c2ccc(Cl)cc2)c2ncn(-c3cccc(Cl)c3)c2N1` (stereo not given), the growth in the assay with SR leukemia was 27.3%; in the assay with RPMI-8226 leukemia it was 58%; in the assay with OVCAR-8 ovarian, 56.5%; with OVCAR-5 ovarian, 96%; with OVCAR-4 ovarian, 87.2%; in the assay with SK-OV-3 ovarian it was 47.8%. Besides, the growth with IGROV1 ovarian was 59.8%; with OVCAR-3 ovarian it was 13.3%; in the assay with HS 578T breast, 52.8%; with NCI/ADR-RES ovarian it was 26.5%.
Regarding `CC12O[C@H](C[C@@H](OC(=O)CCC(=O)O)[C@H]1O)n1c3ccccc3c3c4c(c5c6ccccc6n2c5c31)C(=O)NC4=O`, the growth in the assay on SR leukemia was 0.804% (active); in the assay with RPMI-8226 leukemia, 58.7%; with OVCAR-8 ovarian it was 37.7%; in the assay on OVCAR-5 ovarian, 69.3%; in the assay with OVCAR-4 ovarian, 68%; in the assay on SK-OV-3 ovarian it was -8.63% (active). Besides, the growth was 20.4% in the assay with IGROV1 ovarian, 27.9% with OVCAR-3 ovarian, 19.2% with HS 578T breast and 58.7% in the assay with NCI/ADR-RES ovarian.
On to `c1cc[n+](Cc2c3ccccc3cc3c2ccc2ccccc23)cc1`, for which the growth in the assay with SR leukemia was 21.2%; in the assay on RPMI-8226 leukemia it was 17.6%; in the assay on OVCAR-8 ovarian, 39.8%; with OVCAR-5 ovarian, 81.1%; in the assay with OVCAR-4 ovarian, 34.4%; with SK-OV-3 ovarian it was 87.9%. Moreover, the growth in the assay on IGROV1 ovarian is 13.7%; in the assay with OVCAR-3 ovarian, 36%; in the assay on HS 578T breast it was 13.3%; with NCI/ADR-RES ovarian, 99.3%.
For the compound `COC(=O)[C@]12CC[C@@H](C)[C@H](C)[C@@H]1C1=CC[C@@H]3[C@@]4(C)C(C#N)=CC(C)=C4CC[C@@]3(C)[C@]1(C)CC2`, the growth in the assay on SR leukemia was 68%; in the assay on RPMI-8226 leukemia, 76.7%; in the assay with OVCAR-8 ovarian it was 103%; in the assay on OVCAR-5 ovarian, 91.9%; in the assay with OVCAR-4 ovarian, 88.3%; in the assay on SK-OV-3 ovarian, 99.3%. Moreover, the growth was 106% in the assay on IGROV1 ovarian, 88.9% with OVCAR-3 ovarian, 97.5% in the assay with HS 578T breast and 89.2% with NCI/ADR-RES ovarian.
As for `CC(C)OP(=O)(CCC(=O)c1c[nH]c2ccccc12)OC(C)C`, the growth with SR leukemia was 100%; in the assay on RPMI-8226 leukemia, 73.5%; in the assay on OVCAR-8 ovarian it was 91.8%; in the assay on OVCAR-5 ovarian, 107%; in the assay with OVCAR-4 ovarian it was 105%; in the assay with SK-OV-3 ovarian, 89%. The growth in the assay with IGROV1 ovarian was 106%; with OVCAR-3 ovarian, 106%; with HS 578T breast it was 86.6%; in the assay on NCI/ADR-RES ovarian, 103%.
With `Cc1cc2c(-c3nc4ccccn4c3NC3CCCCC3)c(O)c(O)cc2c(O)c1-c1c(C)cc2c(-c3nc4ccccn4c3NC3CCCCC3)c(O)c(O)cc2c1O`, the growth in the assay on SR leukemia is 25.8%; with RPMI-8226 leukemia it was 31.6%; with OVCAR-8 ovarian, 34.4%; in the assay on OVCAR-5 ovarian, 33.7%; with OVCAR-4 ovarian it was 27.4%; in the assay with SK-OV-3 ovarian, 41.5%. Also, the growth was 36.2% with IGROV1 ovarian, 32.4% in the assay on OVCAR-3 ovarian, 21.9% in the assay with HS 578T breast and 71.9% in the assay with NCI/ADR-RES ovarian.
